# Laboratory results: the supplement of paper PMC6555819
# Assays:
# Test in all cases: PBM binding z-score (relative to random genomic background probes); higher = stronger binding; sequences stand for … in GC…GCGATTGACAGCGTAGAATGAAGG
# [1] = tested on: FXR:RXRa (NR concentration 270 nM, RXRa partner concentration 90 nM)
# Summary of the method: (§1)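 Custom Agilent 4×180K protein-binding microarrays carried double-stranded probes, each with a 34-nt variable region. These regions held direct-repeat seeds, single-nucleotide variants, half-site ablations and random human genomic background sequences. Ligand-free nuclear receptor dimers were incubated on the arrays for 1 h, antibodies against each partner (one per run) detected binding, and scanned fluorescence was regression-normalized. Binding z-scores take the random background probes as reference.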
# [2] = tested on: LXRa:RXRa (NR concentration 270 nM, RXRa partner concentration 90 nM)
# Summary of the method: as §1
# [3] = tested on: LXRa homodimer (NR concentration 270 nM)
# Summary of the method: as §1
# [4] = tested on: LXRb:RXRa (NR concentration 270 nM, RXRa partner concentration 90 nM)
# Summary of the method: as §1
# [5] = tested on: LXRb homodimer (NR concentration 270 nM)
# Summary of the method: as §1
# [6] = tested on: PPARa:RXRa (NR concentration 270 nM, RXRa partner concentration 90 nM)
# Summary of the method: as §1
# [7] = tested on: PPARg:RXRa (NR concentration 180 nM, RXRa partner concentration 90 nM)
# Summary of the method: as §1
# [8] = tested on: PPARg:RXRa 270nM:90nM, anti-RXR (NR concentration 270 nM, RXRa partner concentration 90 nM)
# Summary of the method: as §1
# [9] = tested on: PPARg:RXRa 30nM:10nM, anti-RXR (NR concentration 30 nM, RXRa partner concentration 10 nM)
# Summary of the method: as §1
# [10] = tested on: PPARg:RXRa 90nM:30nM, anti-RXR (NR concentration 90 nM, RXRa partner concentration 30 nM)
# Summary of the method: as §1
Sequence,PBM binding z-score [1],PBM binding z-score [2],PBM binding z-score [3],PBM binding z-score [4],PBM binding z-score [5],PBM binding z-score [6],PBM binding z-score [7],PBM binding z-score [8],PBM binding z-score [9],PBM binding z-score [10]
TCTCGGAGGACACGAAGGTCTGAGCTTTCCAGAG,-0.23,-0.358,-1.07,-0.541,-1.44,0.131,-0.309,0.641,1.91,1.38
ATGGAAAGGTCGAGGTGAGTATAGAGAAAGGGAA,4.15,3.47,0.547,2.81,0.956,4.69,3.21,4.02,1.44,2.83
TGAATGCGGTTAAAGATCAGGGAACGTGGCGTCG,-0.28,-0.16,-0.66,-0.519,-0.199,1.25,1.64,3.54,1.66,2.98
TCTAGCAGGCCAGGGGGTCACTCAAGAGGTACGG,3.31,3.16,0.394,5.14,4.6,4.64,2.95,4.66,3.29,4.43
ATCGAAAGGTCGTTAGGTGAGTATACAGAAAGGC,3.98,3.54,0.592,3.08,1.11,4.25,2.59,3.29,1.33,2.27
TTACCAAGGTGAAAGGTCGTTGTTGCACGCCTTG,3.74,3.17,0.187,3.12,-0.415,5.29,8.39,7.47,6.57,8.04
GCGACTGGGGCAAAGCAGGTTCCCATAAGGTTGG,-0.34,-0.649,-0.593,-0.596,-1.21,0.522,0.609,0.847,-0.583,0.203
CAGCCTACGTCAGGGCCAGTATAGGAGGAACGTT,-0.299,-0.664,-0.318,-0.547,-1.11,-0.518,0.171,-0.999,-0.483,-0.832
GCTATTAGTTGAAAGGCCAACCGAATGATTCTCG,0.0459,0.417,0.216,0.305,-0.435,1.3,1.43,3.21,1.27,2.6
TAACCTAGGTCATTGGGCCAGTATAGTACGCATC,5.13,4.92,2.81,3.43,0.934,4.54,4.87,4.88,1.89,3.88
TAGCCTAGGTCATTGGGCCGGTATAGTACGCATC,4.26,2.99,0.765,2.23,0.429,3.43,2.46,2.72,0.313,1.53
CCTTACGGGTCACTGACAGGTTGTAGCATTTGGA,5.1,3.61,0.156,3.17,-0.356,4.93,4.26,4.06,0.971,2.97
TCGAGTAGGTTAGTCGGGGGATTCAGCCAACATA,0.552,0.506,-0.00348,2.06,6.46,1.13,0.0949,1.49,1.26,1.28
TTTCCAAGGTGAAGGTCGTTGATCCCTCTGTAGA,2.77,2.31,0.296,1.8,-0.21,2.81,2.68,3.7,1.88,3.35
ATACCAAGGTGATTGTGAGGTCGTTGATACTAAC,2.01,2.09,1.51,1.81,0.313,1.79,0.442,0.649,0.0726,0.48
CCTATCAGGCCAGGGTCACTCAAGCATTTCGCTT,2.19,1.74,-0.264,2.23,-0.67,3.33,0.918,1.93,-0.162,0.886
AGAATGAGGTTACCAAAGATCAGGGAGACGCTTG,2.11,6.33,-0.321,3.23,-0.156,3.38,2.8,2.92,1.02,2.15
CCCTACGGGTCACTCCAGGTTATAGCATCGGAGT,5.25,7.47,2.12,5.1,0.052,4.21,2.65,3.2,0.655,1.6
CGTCCAAGGTCAGCAGGCCAGTGAAAGCGACGTG,4.9,3.41,-0.314,2.31,-0.659,4.69,2.86,3.35,0.155,1.84
ATCTCTAGGTAAGACTCAGTTCAGCGAAGAACGC,0.373,0.369,0.471,0.111,0.684,0.278,0.231,0.241,0.0173,0.278
AGAATGAGGTTACCAAAGATCGGGGAAACGCTTG,1.75,4.95,-0.394,2.39,-0.29,3.28,2.29,2.42,0.813,1.48
CCTAGCAGGCCCATCTGGGTCACTCAAGGCTTGA,0.338,0.486,-0.426,0.484,-1.16,1.7,0.158,0.743,-0.909,-0.217
CGTCCAAGGTCAGCAGGTCAGTGGAAGCGACGTG,5.74,3.85,0.538,2.96,-0.217,4.94,4.05,4.15,0.99,2.87
TCGAGTAGGTTACCAATGGGGCACTCAGCTTTCT,-0.431,0.466,-1.03,0.379,-0.732,0.966,0.351,1.39,1.09,1.15

Sequence,PBM binding z-score [1],PBM binding z-score [2],PBM binding z-score [3],PBM binding z-score [4],PBM binding z-score [5],PBM binding z-score [6],PBM binding z-score [7],PBM binding z-score [8],PBM binding z-score [9],PBM binding z-score [10]
CCTTACGGGTCACTTCAGGTTATAGCATCGGAGT,5.1,7.75,2.3,5.47,0.687,4.36,3.23,3.7,1.22,2.2
TTACCAAAGTGAAGGTCGTTGATCCCTCTGTAGA,2.06,2.07,-0.0239,1.33,-0.489,1.15,-0.21,0.882,0.58,0.768
AGTCAAAGTTCACTAGGTAACGTACGATTCAGCT,5.6,5.41,3.55,3.27,0.963,4.79,7.47,6.6,3.88,5.98
TAGCCTAGGTCAGATCGGGCCGGTATACGCTATA,1.49,0.768,-0.645,0.506,-0.232,1.27,0.615,0.655,-0.199,0.0642
TAGCCTAGGTTATTCAGGGGCCAGTATAGAAAGC,0.502,1.27,-0.0903,1.24,0.216,0.523,0.241,-0.0507,-0.33,0.0793
CAAACTAGGTCACCGGAAGGTCAAAGTGCGCATG,6.51,6.25,5.26,5.66,1.52,6.36,9.79,7.84,5.91,7.97
GCTAGTTGGTCAGTAAAAGGTCTCACACCGGTCG,-0.182,-0.0505,-0.00726,-0.0991,-0.275,0.0782,0.203,0.834,-0.473,0.379
CGAAGTAGGTCAGAACAGGACAGTGAAGGATGAT,1.72,1.2,-0.0962,0.449,0.019,3.32,5.69,4.81,2.22,4.14
ATATGTAGGTTAAGGGTCGTTCAGGTTGGTTCGC,2.74,2.85,1.23,2.85,0.845,6.01,10.9,9.42,10.4,11
CGAACTAGGTCACAACAGGACAGTGAAGGATGAT,3.29,4.76,0.422,2.17,0.119,4.65,7.81,6.57,3.9,6.22
CCGACTGGGGCAGAAAGGTTACGATACCATCCGG,0.702,0.832,-0.247,1.01,-0.887,2.34,2.25,3.05,0.964,2.25
CCTACTGGGCCACGAAAGGTCATTGATTCAGTGA,3.58,5.34,4.9,4.15,0.552,4.58,4.57,5.08,2.53,4.4
AGACCGAGGGCAATGAGTTGATAGCACGGGTGGC,-0.192,-0.0854,-0.495,-0.427,-0.95,0.375,0.499,-0.467,-0.824,-0.435
ATCTCTAGGTTACAAGTTCAGTGAAAGAGAGGAC,1.64,2.33,1.68,1.55,1.77,2.51,2.72,3.25,1.77,2.97
ACAGACAGGTGATTAAGGTAACTCAGGCTATCAT,0.396,0.0407,-0.11,-0.0714,-0.205,0.176,0.468,0.0075,0.0784,0.0739
CAGCCTAGGTCAGGGCCAGTACAGGAGGAACGTT,1.53,0.993,-0.276,0.431,-1.11,2.09,0.833,0.908,-0.375,0.307
CGTCCGAGGTCAGAGAGGTCAGTGAATGCCGAGT,6.42,5.78,3.42,5.43,0.406,5.62,4.63,5.26,2,4.02
TAGCCTAGGTCATGCGGGCCGGTATAGTGTCGGC,4.25,3.22,0.206,1.43,-0.202,3.19,1.89,2.45,0.149,1.79
AGAACAAGGGCACGCTGAGTTGATAGCAGAGTAG,0.401,0.296,-0.369,-0.0707,-0.878,1.38,1.28,0.671,0.364,0.255
ACAGACTGGTGATGAAGGTAACTCAGGCTATCAT,-0.533,-0.452,-0.433,-0.663,-0.582,-0.594,0.512,0.104,-0.179,-0.158
TTACCAAGGTGAGCTGAGGTCGTCGATCCAACTC,1.73,0.879,-0.506,0.696,-1.82,1.82,0.26,1.06,-0.186,0.372
CCTGCTAGGTCACTGGTCAGCTAAAGCAGCTCGC,3.06,2.12,-0.0651,1.42,0.0623,3.29,3.55,4.04,1.31,3.18
ATCTCTAGGTAAAGCTAGTTCAGTGAATGCAAAT,0.153,1.45,-0.0105,0.175,0.196,0.456,-0.125,0.354,0.0636,0.224
CCTTGCAGGCCAGGGTCACTCAAGCATTTCGCTT,2.3,1.82,-0.569,1.99,-1.06,3.29,1.01,2.11,-0.339,1.02
